The campaign covered roughly 76,000 compounds. About 1,900 (2.5%) were called active. Another 5% or so got no clear call; they are omitted. Calls follow the shape of the dose curve; as a rule, active = well fitted inhibition curve with a large enough effect; inconclusive = small, poorly fitted or top-dose-only effect; inactive = flat fitted curve, though single readings scatter. The sample as a whole holds a higher share of actives than the screen did.
Molecular target: Luciferin 4-monooxygenase (Photinus pyralis) (UniProt P08659)
Assay: Firefly luciferase inhibition profiling of diverse chemical library using quantitative high-throughput screening; also: nearly all actives have a fitted effect of over 65% in size
Settings: purified P. pyralis luciferase, luminescence, biochemical; series mostly up to 115 µM; activity change, negative = inhibition: at the top concentration
Summary of the method: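 Biochemical qHTS: compound (6-point titration) added to 10uM D-luciferin plus 10uM ATP in Tris acetate pH 7.5 buffer with Mg, Tween-20 and BSA, then purified enzyme at 10nM; light output imaged.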
% is scaled to controls: 0 for no effect and ±100 for the full control effect; potency is read from the fitted curve at half-maximal effect.

Chain of Luciferin 4-monooxygenase (Photinus pyralis) (P08659 whole entry, looked up): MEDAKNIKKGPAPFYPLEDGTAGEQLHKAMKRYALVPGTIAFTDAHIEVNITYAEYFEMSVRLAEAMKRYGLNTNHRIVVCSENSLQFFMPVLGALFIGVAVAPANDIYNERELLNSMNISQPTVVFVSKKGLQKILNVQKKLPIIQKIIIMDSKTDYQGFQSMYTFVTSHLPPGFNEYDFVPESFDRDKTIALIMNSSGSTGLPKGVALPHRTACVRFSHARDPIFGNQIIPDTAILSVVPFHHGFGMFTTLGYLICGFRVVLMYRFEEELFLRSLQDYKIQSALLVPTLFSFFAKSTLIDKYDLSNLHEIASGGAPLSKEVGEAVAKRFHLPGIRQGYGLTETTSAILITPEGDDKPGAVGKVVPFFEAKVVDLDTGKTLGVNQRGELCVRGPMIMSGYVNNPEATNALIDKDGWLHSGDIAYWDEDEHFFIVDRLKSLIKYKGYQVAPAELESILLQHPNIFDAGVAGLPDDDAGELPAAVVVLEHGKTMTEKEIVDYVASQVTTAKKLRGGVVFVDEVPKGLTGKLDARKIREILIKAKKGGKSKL

Activity change, negative = inhibition, inactive:
Cc1ccc(CN2CCc3nc(C)nc(-c4ccc(O)cc4)c3C2)cc1 -1.5%, CCCNC(=O)N(C1CCOCC1)C1CCN(C(=O)c2ccncc2)CC1 -2.08%, COc1ccccc1OCc1cc(C(=O)NCc2n[nH]c3c2CCC3)n[nH]1 -12.1%, Cc1ccc(C2Cn3nnc(C(=O)N4CCN(C(=O)COc5cccc(C)c5)CC4)c3CO2)cc1 (configuration not stated) 7.9%, Cc1nc(-c2ccccc2)n(CC(=O)NCc2ccc(F)cc2)c(=O)c1CCO 3.13%, CC[C@H]1CN(C(=O)c2ccc(F)cc2)CC[C@H]1CC(=O)Nc1ccccc1 13.4% [at 172 µM], NC(=O)c1cccc(-c2ncc3c(n2)OCCN(Cc2ccccc2)C3=O)c1 -12.7% [at 172 µM], COc1ccc(S(=O)(=O)N2CCc3c(C(=O)NCc4ccncc4)cccc32)cc1 -14.8%, O=C(c1ccc(F)cc1)N1CCC2(CC1)CCN(Cc1cccs1)c1ccccc1O2 -11.7%, COc1ccc(-c2nccc3c(=O)cc(N(C)c4ccccc4)oc23)cn1 -12.8% [at 172 µM], CN(C)c1cccc(-c2ncc3c(n2)OCCN(Cc2ccc(F)cc2F)C3=O)c1 -18.6% [at 172 µM], COc1ccc(F)cc1-c1ncc2c(n1)OCCN(CC1CC1)C2=O -5.25% [at 172 µM], NC(=O)c1cccc(-c2ncc3c(n2)OCCN(c2cccc(C(F)(F)F)c2)C3=O)c1 -1.05% [at 172 µM], CCc1cccc(C)c1NC(=O)Cn1ccn2nc(-c3ccc(F)cc3)c(CO)c2c1=O 9.89%, CSc1ccc(CNC(=O)c2noc(-c3ccc(C)cc3)n2)cc1 -8.08%, O=C(Nc1cccc(Cl)c1)C1CCCN(c2nc3ncccc3o2)C1 (configuration not stated) 3.77%, COc1ccc(OC)c(S(=O)(=O)N2CCCCCCNC(=O)CC2c2ccccc2)c1 (configuration not stated) -6.43%, COCCNC(=O)[C@H]1C[C@H](Oc2cccnc2)CN1S(=O)(=O)c1cn(C)cn1 0%, Cc1ccc(NC(=O)Cn2cccc2-c2nc(-c3ccc4c(c3)OCO4)no2)cc1Cl -6.96%, O=C1c2cnc(-c3ccc(Cl)cc3)nc2OCCN1Cc1ccccc1 -38% [at 172 µM], COc1ccc(CN2CCc3nn(CC4CC4)c(=O)n3CC2)cc1 -11%, CN(C)c1cccc(Nc2cc3c(cn2)NCCN(Cc2ccccc2)C3)c1 6.72% [at 172 µM], O=C(NCc1c[nH]c2ncccc12)c1ccccn1 -11% [at 172 µM], COc1ccccc1C(=O)NCc1ccnc2[nH]ccc12 -9.82% [at 172 µM], COc1cccc(C(O)c2nc(C(=O)Nc3ccccc3)c(C)o2)c1 (configuration not stated) 9.73% [at 172 µM], COc1ccc(NC(=O)c2ccc(CN3C(=O)NC4(CCOCC4)C3=O)cc2)c(OC)c1 -23.3%, Cc1ccc2nc(CO[C@H]3CN(C4CCOCC4)C[C@H]3F)[nH]c2c1 -2.41% [at 172 µM], CN1C(=O)CO[C@H]2CN(C(=O)c3ccccc3)C[C@H]21 0.13% [at 230 µM], O=C(NCC1CC1)c1nc2c(o1)CCN(Cc1cccc(F)c1F)CC2 11.9% [at 172 µM], CC(=O)N1CCc2ccc(C(=O)N3CCCCCC3)cc21 -12.8%, COc1ccc(CN2CCc3oc(C)c(C(=O)NC(C)Cn4ccc(C)n4)c3C2)cc1 (configuration not stated) 2.61%, CN1C(=O)C(CC(=O)N2CCC(C#N)CC2)(Cc2ccccc2)c2ccccc21 (configuration not stated) -4.01%, O=C(CCC1CCCC1)N1CCC2(CC1)CC(O)CCO2 (configuration not stated) -9.08%, N#Cc1ccc(CN2CCc3nc(C(=O)N4CCOCC4)oc3CC2)cc1 2.1% [at 172 µM], COc1cccc(-c2ncc3c(n2)OCCN(Cc2ccc(F)cc2F)C3=O)c1OC -12.3% [at 172 µM], CC(=O)N(C1CC1)C1CCOC2(CCN(C(=O)CCc3ccccc3)CC2)C1 (configuration not stated) 3.47%, Cn1cnc(S(=O)(=O)N2CCC(N(C(=O)C3CC3)C3CCOCC3)CC2)c1 10.9%, COc1ccc(C2Cn3nnc(C(=O)N4CCN(C(=O)c5ccc(C)cc5C)CC4)c3CO2)cc1 (configuration not stated) -19.6%, Cn1cc(CC(=O)N2CCCc3ncc(C(N)=O)cc32)c2ccccc21 3.17% [at 172 µM], O=C(NC1CCN(c2cc(-c3ccc(Cl)cc3)[nH]n2)C1)c1c[nH]c2ccccc12 (configuration not stated) -19.2%, CCCCCCOC(=O)C1=CN(C)S(=O)(=O)N=C1C -7.56%, O=C(NCC1Cn2cccc2C(=O)N1Cc1ccccc1)c1ccc(F)cc1 (configuration not stated) -1.37%, COc1cncc(-c2cccc(COc3ccc4c(cnn4CC[S+](C)(=O)[O-])c3)c2)c1 -40% [at 172 µM], CCn1c(CN(C)C)nnc1C1CCN(Cc2ccc(-n3ccnc3)cc2)CC1 -2.73%, COc1ccc(C(=O)NCCC2CCN(C(=O)Nc3ccc(F)cc3F)CC2)cc1OC -1.92%, CCc1noc(-c2cccn3c(CNC(=O)c4ccncc4)nnc23)n1 0%, Cc1ccc(CNC(=O)N2CCN(C(=O)N3CC4CC(C3)[C@H]3CCCC(=O)N3C4)CC2)cc1 (some centres not stated) 0%, CC1=C[C@@H](CN2CCOCC2)[C@H](C(C)C)C[C@H]1Cc1nnc(-c2ccc([N+](=O)[O-])cc2)o1 5.91%, C=CCN(C)C(=O)[C@@H](C)C1CC[C@@]2(C)Cc3sc(Nc4c(Cl)cccc4Cl)nc3[C@@H](C)[C@@H]2[C@H]1O (some centres not stated) -23.1%, CN(Cc1ccccc1)C(=O)C[C@@H]1CCNC[C@@H]1Cc1cc(-c2ccc(C(C)(C)C)cc2)on1 -4.72%

Potency, active:
O=C(Nc1ccc(Cl)cc1)c1nc2c(o1)CCN(Cc1ccsc1)CC2 17.8 µM, OC1(CN2CCCCC2)CCN(c2nc3ccccc3s2)C1 (configuration not stated) 10 µM, COCCc1noc(-c2ccc(NC(C)c3ncccc3C)nc2)n1 (configuration not stated) 31.6 µM, COCc1nc(C2CC(NC(=O)c3cc(-c4ccsc4)n[nH]3)C2)cc(=O)[nH]1 (configuration not stated) 28.2 µM, Cc1cccc(-c2cccc(NC(=O)C3CCCN(C(=O)CC(F)(F)F)C3)c2)c1 (configuration not stated) 11.2 µM, COc1ccc(CN2CCOc3nc(-c4cc(F)cc(OC)c4)ncc3C2=O)cc1 28.2 µM, Fc1ccc(Nc2nc(-c3ccccc3F)no2)cc1 2.82 µM, O=C(NCCc1ccccc1)c1ccc2c(c1)OCCN(CCC(F)(F)F)C2 39.8 µM, O=C1c2cnc(-c3ccc(O)c(F)c3)nc2OCCN1Cc1ccccc1 22.4 µM, COc1ccc(-c2ncc3c(n2)OCCN(CC2CC2)C3=O)cc1 1.26 µM, Cc1ccc(-c2nc(C(=O)N(C)Cc3ccccc3)no2)cc1 10 µM, O=C(Nc1ccc(Cl)cc1)C1CCN(C(=O)c2ncn3c2COC(c2ccc(F)cc2)C3)CC1 (configuration not stated) 22.4 µM
